# Measurements published in PubChem BioAssay AID1494156 (National Center for Advancing Translational Sciences (NCATS), 2020).
# Records with an inconclusive call do not appear. A number with no mark means an inactive call. The source made the active and inactive calls. Calls follow the shape of the full dose curve.
# Experiment: VSV-G qHTS counterscreen for inhibitors of MERS-S pseudo-typed particle cell entry
# Settings: VSV-G pseudotyped particle cell entry, luciferase counterscreen; series mostly up to 57.1 µM; activity, negative = inhibition: at the top concentration
Compound,Potency,"activity, negative = inhibition"
Cc1c(N)nc(C(CC(N)=O)NCC(N)C(N)=O)nc1C(=O)NC(C(=O)NC(C)C(O)C(C)C(=O)NC(C(=O)NCCc1nc(-c2nc(C(=O)NCCCN[C@@H](C)c3ccccc3)cs2)cs1)C(C)O)C(O[C@@H]1O[C@@H](CO)[C@@H](O)[C@H](O)[C@@H]1O[C@H]1O[C@H](CO)[C@@H](O)[C@H](OC(N)=O)[C@@H]1O)c1cnc[nH]1 (some centres not stated),0.764 µM (active),
COc1cc2nccc(Oc3ccc(NC(=O)NC4CC4)c(Cl)c3)c2cc1C(N)=O,17.1 µM (active),
COc1cccc2c1C(=O)c1c(O)c3c(c(O)c1C2=O)C[C@@](O)(C(C)=O)C[C@@H]3O[C@H]1C[C@H](N)[C@H](O)[C@H](C)O1,1.92 µM (active),
COC(=O)C1=C(C)NC(C)=C(C(=O)OCC(C)C)C1c1ccccc1[N+](=O)[O-] (configuration not stated),17.1 µM (active),
NCCNc1ccc(NCCN)c2c1C(=O)c1ccncc1C2=O,21.5 µM (active),
C=C(C)[C@H]1Cc2c(ccc3c2O[C@@H]2COc4cc(OC)c(OC)cc4[C@@H]2C3=O)O1,0.0108 µM (active),
CCn1cc(C(=O)O)c(=O)c2cc(F)c(N3CCNC(C)C3)c(F)c21 (configuration not stated),,0.566%
CCCCCCOC(=O)NC(=N)c1ccc(NCc2nc3cc(C(=O)N(CCC(=O)OCC)c4ccccn4)ccc3n2C)cc1,27.1 µM (active),
CC(=O)OCC1=C(C(=O)O)N2C(=O)[C@@H](NC(=O)Cc3cccs3)[C@H]2SC1,,-2.27%
CN1CCCCC1CCN1c2ccccc2Sc2ccc(S(C)=O)cc21 (configuration not stated),27.1 µM (active),
Cc1oncc1C(=O)Nc1ccc(C(F)(F)F)cc1,,0%
COc1cccc2c1C(=O)c1c(O)c3c(c(O)c1C2=O)C[C@@](O)(C(=O)CO)C[C@@H]3O[C@H]1C[C@H](N)[C@H](OC2CCCCO2)[C@H](C)O1 (some centres not stated),,0%
COc1cccc2c1C(=O)c1c(O)c3c(c(O)c1C2=O)C[C@@](O)(C(=O)CO)C[C@@H]3O[C@H]1C[C@H](N)[C@@H](O)[C@H](C)O1,2.41 µM (active),
Oc1c(Cl)cc(Cl)c(Cl)c1Cc1c(O)c(Cl)cc(Cl)c1Cl,1.08 µM (active),
CN(C)CC/C=C1\c2ccccc2Sc2ccc(Cl)cc21,8.57 µM (active),
Nc1ccn([C@@H]2O[C@H](CO)[C@@H](O)C2(F)F)c(=O)n1,0.136 µM (active),
CCCCCCCCCCCCCC[n+]1ccc(C)cc1,1.71 µM (active),
N=C(N)c1ccc(OCCCCCOc2ccc(C(=N)N)cc2)cc1,10.8 µM (active),
CC(C)OC(=O)OCOP(=O)(CO[C@H](C)Cn1cnc2c(N)ncnc21)OCOC(=O)OC(C)C,0.0192 µM (active),
C[C@@H](c1nc(-c2ccc(C#N)cc2)cs1)[C@](O)(Cn1cncn1)c1cc(F)ccc1F,2.15 µM (active),
C=C1c2c(Cl)ccc(O)c2C(O)=C2C(=O)[C@@]3(O)C(O)=C(C(N)=O)C(=O)[C@@H](N(C)C)[C@@H]3[C@@H](O)[C@H]12,19.2 µM (active),
CNC(=O)c1cc(Oc2ccc(NC(=O)Nc3ccc(Cl)c(C(F)(F)F)c3)c(F)c2)ccn1,15.2 µM (active),
O=C1c2c(O)ccc(O)c2C(=O)c2c(NCCNCCO)ccc(NCCNCCO)c21,0.541 µM (active),
O=c1ccc2ccccc2o1,,0%
COc1cc([C@@H]2c3cc4c(cc3C(O[C@@H]3O[C@@H]5CO[C@@H](c6cccs6)OC5[C@H](O)[C@H]3O)C3COC(=O)[C@@H]32)OCO4)cc(OC)c1O (some centres not stated),0.192 µM (active),
O=C(O)c1cc(O)c2c(c1)[C@H]([C@H]1c3cc(C(=O)O)cc(O)c3C(=O)c3c(O[C@@H]4O[C@H](CO)[C@@H](O)[C@H](O)[C@H]4O)cccc31)c1cccc(O[C@@H]3O[C@H](CO)[C@@H](O)[C@H](O)[C@H]3O)c1C2=O,7.44 µM (active),
CO[C@@]12[C@H](COC(N)=O)C3=C(C(=O)C(C)=C(N)C3=O)N1C[C@@H]1N[C@@H]12,0.857 µM (active),
